Out of some 69,000 compounds screened, about 8,600 (12%) showed an effect of 50% or more. This excerpt belongs to a sample that is enriched for strong results.
The compounds below were run on Plasmodium berghei (assay: Screen against P. berghei liver stage (PbLuc), transformed with Luciferase, at 10uM). Settings: tested at 10 uM.
Format: functional, HepG2
`COc1cccc(CNC(C)Cn2cccn2)c1OC` (stereo not drawn) gave an INHIBITION of 20.9%.
For `O=C(c1ccnnc1)N1CCN(Cc2ccncc2)c2ncccc2C1`, the INHIBITION was 23.3%.
Work on `Cc1cccc(CN2CCO[C@H]3[C@H](Oc4ccccn4)CC[C@@H]32)n1` yielded an INHIBITION of -49.6%.
With `N#Cc1ccc(CNC(=O)NCCC(=O)NC2CCCC2)c(F)c1` the INHIBITION was 17.1%.
With `c1csc(CN2CCC3(CC2)CCN(CC2CC2)CC3)n1` the INHIBITION was 23.3%.
`Cc1nn(C)c(N2CCOCC2)c1CNCc1ccnc(N(C)C)c1` showed an INHIBITION of 38.7%.
`CS(=O)(=O)N1CCCC1c1ccnc2nccn12` (stereo not drawn) showed an INHIBITION of 10.3545%.
For `O=C(C(c1ccccc1)S(=O)(=O)c1ccccn1)N1CCCCC1` (stereo not drawn), the INHIBITION was 24.7%.
Compound `Cn1nc2c(cc1=O)CN(c1ncnc3sccc13)CC2` has an INHIBITION of 42.3%.
Compound `NC(=O)CCn1cc(CNCc2csc(N)n2)c2ccccc21` has an INHIBITION of 60.9%.
`Cc1cnc(N2CCC3(CC2)CC3CNC(=O)N(C)C)nc1` (stereo not drawn) gave an INHIBITION of 7.24%.
`Cn1ncc(NC(=O)Cn2ccc(-c3cccc(F)c3)n2)n1` gave an INHIBITION of 7.39%.
In the case of `CCOC1CCN(C(=O)c2ccc(-c3cccc(C)c3)[nH]c2=O)CC1`, the INHIBITION is reported as -16%.
`O=C(CCN1CCCC1c1cccc2c1OCCO2)N1CCCCC1` (stereo not drawn) showed an INHIBITION of 40.6%.
Compound `Cn1cc(CN2CC[C@H](O)[C@@H]2Cc2ccccc2)cn1` has an INHIBITION of 17.1%.
In the case of `CC(=O)N1CCC2(CC1)CNc1ccc(F)cc12`, the INHIBITION is reported as 36.2%.
Work on `O=C(NCC(=O)N1CCCc2ccccc21)c1c(O)cc(F)cc1F` yielded an INHIBITION of 80.6%.
For `CC(C)c1cccc(N2CCCC3(CCC(=O)N(C4CC4)C3)C2)n1` (stereo not drawn), the INHIBITION was 50.5%.
`CCn1ccnc1CN1CCN(Cc2cccnc2)CC1C` (stereo not drawn) showed an INHIBITION of 33.5%.
For `CC(C)c1cc(C(=O)NCCc2nc(-c3cccnc3)n[nH]2)[nH]n1`, the INHIBITION was 12.365%.
In the case of `Cc1ccc(Cn2nc(C)c3c(C(=O)O)c(Cl)c(C4CC4)nc32)cc1`, the INHIBITION is reported as 31.7%.
In the case of `COc1ccc(CNC(=O)NC2CCN(C)CC2)c(C(F)(F)F)c1`, the INHIBITION is reported as 33.8%.
`O=C(CC1CC1)N1CCN(Cc2cccnc2)c2ncccc2C1` showed an INHIBITION of 0.618%.
`CCOc1ccc(NC(=O)Nc2cnc(N3CCOCC3)nc2)cc1` showed an INHIBITION of -8.66%.
`CN(C)Cc1noc2c1CN(Cc1ccc[nH]1)CC2` was tested, and the INHIBITION was 73.2%.
With `O=S(=O)(C1CC1)N1Cc2[nH]nc(COCC3CC3)c2C1` the INHIBITION was 36.4%.
For `Cc1cc(CNc2cncc(C(=O)N(C)C)n2)c2[nH]c(C)c(C)c2c1`, the INHIBITION was 29.7%.
`Cc1ccc(CNC(=O)c2nn(C)c3c2CS(=O)(=O)CC3)o1` gave an INHIBITION of 30.8%.
With `CN(C)c1ccc(C(=O)N2CCCC(n3cccn3)C2)nn1` (stereo not drawn) the INHIBITION was 3.15%.
In the case of `Cc1ccc2cnn(CCC(=O)Nc3c(C)nn(C)c3C)c2c1`, the INHIBITION is reported as -8.19%.
In the case of `Cc1nc(CN2CCC(c3cc(N4CCCC4)ncn3)CC2)cs1`, the INHIBITION is reported as -37.9%.
In the case of `CCc1nnc(C(C)N2CCC(NC(=O)C3CCCCC3)CC2)o1` (stereo not drawn), the INHIBITION is reported as 11.3%.
`COc1ccc(CNC(C)c2ccc(Cl)cc2)c(OC)c1OC` (stereo not drawn) showed an INHIBITION of 56%.
For `COC(=O)c1cccc(CNC(=O)NCCC(F)(F)F)c1`, the INHIBITION was 41.4%.
For `Cc1cc(CN2CCC(C3CCN(CCc4ccccc4)CC3)C2)[nH]n1` (stereo not drawn), the INHIBITION was 9.63%.
`Cc1cccc(CC(=O)N2CCCCC2CN)c1` (stereo not drawn) was tested, and the INHIBITION was 8.13%.
For `COCCN1C(=O)[C@@H]2CC[C@H]1CN(Cc1nnc(-c3ccccc3)o1)C2`, the INHIBITION was -24.5%.
In the case of `COCCN1C(=O)C[C@H]2[C@H]1CCN2Cc1ccccc1`, the INHIBITION is reported as 54.4%.
Work on `O=C(c1cccc(Cl)c1)N1CC[C@H]2[C@H]1CCN2CC1CC1` yielded an INHIBITION of 64.9%.
In the case of `CNC(=O)[C@@H]1[C@@H](c2ccccc2)CN2CCN(Cc3ccccn3)C[C@H]12`, the INHIBITION is reported as 20%.
Work on `O=C1CCc2cc(NC(=O)N3CCCN(Cc4cccs4)CC3)ccc21` yielded an INHIBITION of 53.8%.
With `COC1CCN(c2ccc(NC(=O)Cn3cccn3)cc2)CC1` the INHIBITION was 8.31%.
With `N#Cc1cc(F)ccc1NCC1CCN(S(=O)(=O)C(F)F)CC1` the INHIBITION was 65.3%.
Work on `CNC(=O)[C@H]1C[C@@H]2CN(c3cc(OC)ncn3)C[C@@H]2N1C(C)C` yielded an INHIBITION of 55.6%.
`CCN(C(=O)c1ccc2nnc(C3CCN(C)C3)n2c1)C(C)C` (stereo not drawn) gave an INHIBITION of 27.6%.
`N#Cc1cccc(CN2C[C@H](OCC3CCOCC3)[C@H]3COC[C@H]32)c1` showed an INHIBITION of 19.5%.
`Cn1cc(-c2nnn3c2COC(CNCC2CCOCC2)C3)cn1` (stereo not drawn) gave an INHIBITION of 5.67%.
`CSc1ccccc1CN1C[C@H]2C(=O)N(CC3CC3)C[C@@]2(C(=O)O)C1` was tested, and the INHIBITION was -26.9%.
Work on `COc1ccccc1-n1nc(C(C)C)nc1Cc1nnc(N)s1` yielded an INHIBITION of 17.6%.
`Cc1cn[nH]c1C1COCCN1Cc1cscn1` (stereo not drawn) gave an INHIBITION of 25.85%.
`Cn1cc(C#N)c(=O)n(CC(O)c2ccccc2F)c1=O` (stereo not drawn) gave an INHIBITION of -4.185%.
Compound `O=C1CCCCCN1CCc1nc(-c2cccnn2)no1` has an INHIBITION of 9.04%.
For `O=C(Cc1cccs1)N1CC[C@H]2[C@@H]1CCC(=O)N2c1cccnc1`, the INHIBITION was 30.7%.
